We go through 21 compounds from PubChem BioAssay (Tox21).

Assay [1] is described as follows: Caspase-3/7 induction in CHO-K1 cells by small molecules, qHTS cell viability counter screen (AID 1346979). Further: nearly all actives have a fitted effect of over 35% in size. Further: potency means the concentration at half of the fitted maximal effect. The essentials: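 Cytotoxicity counter screen run in parallel with the caspase-3/7 assay: CHO-K1 cells, 16hr compound treatment at 37C, then CellTiter-Fluor for 1hr before fluorescence reading.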
Assay [2] is described as follows: Caspase-3/7 induction in CHO-K1 cells by small molecules, qHTS assay (AID 1346980). Further: nearly all actives have a fitted effect of over 15% in size. Further: potency means the concentration at half of the fitted maximal effect. The essentials:
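Wild-type CHO-K1 cells exposed to compounds for 17hr at 37 C, 5% CO2. Caspase-3/7 activity then measured by Caspase-Glo 3/7 luminescence after 30min at room temperature.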
Background: qHTS replaces the single test concentration by a dilution series.

Assay [3] in a line: Caspase-3/7 induction in HepG2 cells by small molecules, qHTS cell viability counter screen (AID 1346981). Further: nearly all actives have a fitted effect of over 30% in size. Further: potency means the concentration at half of the fitted maximal effect. On activity change, negative = cytotoxicity: series mostly up to about 92 µM. In outline: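 Cell viability is measured as a cytotoxicity counter screen alongside the Caspase-Glo 3/7 readout in identical wells. Wild-type HepG2 cells are treated with test compounds for 16 hr at 37 C before CellTiter-Fluor addition and a 1-hr incubation.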
In assay [4] the target is Nuclear receptor subfamily 1 group I member 2 (Homo sapiens) (UniProt O75469). The experiment in a line: Human pregnane X receptor (PXR) small molecule agonists, qHTS assay (AID 1346982). Further: nearly all actives have a fitted effect of over 35% in size. Further: potency means the concentration at half of the fitted maximal effect. The essentials: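 Cells: HepG2 stably carrying PXR-Luc. Medium held 5% charcoal-stripped FBS. Compounds in DMSO added after 5 hr plating, incubated 24 hr, then luminescence quantified with ONE-Glo.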
Nuclear receptor subfamily 1 group I member 2 (Homo sapiens), sequence (O75469 whole entry, looked up): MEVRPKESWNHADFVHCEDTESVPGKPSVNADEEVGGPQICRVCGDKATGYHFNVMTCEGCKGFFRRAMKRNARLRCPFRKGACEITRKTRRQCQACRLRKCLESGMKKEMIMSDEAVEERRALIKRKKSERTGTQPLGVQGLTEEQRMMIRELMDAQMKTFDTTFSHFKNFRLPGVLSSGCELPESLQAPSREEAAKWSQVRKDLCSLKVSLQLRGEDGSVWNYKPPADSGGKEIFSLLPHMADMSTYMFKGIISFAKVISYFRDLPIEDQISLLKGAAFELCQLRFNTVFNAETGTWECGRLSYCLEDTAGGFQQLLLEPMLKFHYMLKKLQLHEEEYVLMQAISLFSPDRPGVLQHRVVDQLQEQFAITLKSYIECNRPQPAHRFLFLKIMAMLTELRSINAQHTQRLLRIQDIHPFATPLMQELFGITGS

Assay [5] has the same target. Briefly: CYP3A4 induction through human pregnane X receptor (PXR) by small molecules, qHTS assay (AID 1346984). Further: nearly all actives have a fitted effect of over 40% in size. Further: potency means the concentration at half of the fitted maximal effect. The essentials:
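Quantitative HTS in DPX-2 cells, i.e. HepG2 transfected with PXR response element and CYP3A4-promoter luciferase. Compounds in DMSO incubated 24hr at 37C; then P450-Glo CYP3A4 substrate, 3uM final, 3hr; One-Glo luminescence.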

For assay [6] the target is unchanged. The experiment in a line: Human pregnane X receptor (PXR) activation by small molecules, qHTS assay (AID 1346985). Further: nearly all actives have a fitted effect of over 40% in size. Further: potency means the concentration at half of the fitted maximal effect. In outline: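 DPX-2 cells (HepG2 co-transfected with a PXR response element and a CYP3A4-promoter luciferase construct) were seeded at 2,000 per well, rested 5 hr at 37C, then exposed to DMSO-dissolved compounds for 24 hr. Activation was read as luciferase luminescence.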

Assay [7] concerns the target Cytochrome P450 2D6 (Homo sapiens) (UniProt P10635). The experiment in a line: Cytochrome P450 Family 2 Subfamily D Member 6 (CYP2D6) small molecule antagonists: luciferase reporter qHTS assay (AID 1671196). Further: nearly all actives have a fitted effect of over 50% in size. Further: potency means the concentration at half of the fitted maximal effect. On activity change, negative = inhibition: series mostly up to about 120 µM. The essentials:
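Enzyme and proluciferin substrate were first combined with test chemical for 10 min at room temperature. Adding NADPH regeneration solution started a 1 h reaction, stopped with luciferin detection reagent and read by luminescence 20 min later.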

The target in assay [8] is Cytochrome P450 2C19 (Homo sapiens) (UniProt P33261). Briefly: Cytochrome P450 Family 2 Subfamily C Member 19 (CYP2C19) small molecule antagonists: luciferase reporter qHTS assay (AID 1671197). Further: nearly all actives have a fitted effect of over 65% in size. Further: potency means the concentration at half of the fitted maximal effect. On activity change, negative = inhibition: series mostly up to about 120 µM. In outline:
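Light output is proportional to CYP2C19 activity: proluciferin substrate is converted to luciferin, then detected by a luciferin detection reagent that also stops the 1 h, 37C NADPH-driven reaction. Ketoconazole serves as positive control.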
A general note: In a reporter assay the amount or activity of a reporter protein is the signal.

Assay [9] addresses Cytochrome P450 2C9 (Homo sapiens) (UniProt P11712). The experiment in a line: Cytochrome P450 Family 2 Subfamily C Member 9 (CYP2C9) small molecule antagonists: luciferase reporter qHTS assay (AID 1671198). Further: nearly all actives have a fitted effect of over 50% in size. Further: potency means the concentration at half of the fitted maximal effect. On activity change, negative = inhibition: series mostly up to about 120 µM. In outline: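 P450-Glo proluciferin substrate with CYP2C9 enzyme; 10 min RT preincubation, then NADPH regeneration 1 h at 37C; luciferin detection reagent 20 min RT, luminescence in relative luminescence units.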

In assay [10] the target is Nuclear receptor subfamily 1 group I member 2 (Rattus norvegicus) (UniProt Q9R1A7). The experiment in a line: Rat pregnane X receptor (rPXR) activation by small molecules, qHTS assay (AID 1346983). Further: nearly all actives have a fitted effect of over 20% in size. Conditions: rPXR luciferase reporter cells, One-Glo luminescence, 24 h; max activation: stronger effect = higher value. The essentials:
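Cell-based rPXR activation assay: rPXR cells, 2,000 per well, rested 5hr at 37 C, then exposed to compounds in DMSO for 24 hr at 37 C. Luciferase activity read by One-Glo luminescence after 30 min at room temperature.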

Values joined by “and” are separate entries in the source; they are usually repeats but may differ in a detail not shown here. Equal values may be shown once. Inconclusive results are not listed. More than one record can exist for a structure, and the calls need not agree. Active and inactive are the calls of the source. The call rests on the fitted dose curve; in most records, active means well fitted curve in the direction sought with a large enough effect in the repeat runs; inconclusive means weak or mixed curves; inactive means no such curve, though single readings can be large; an effect the other way counts as inactive or inconclusive.
On the % scale 0 is the no-effect control and ±100 the full control effect.

Cytochrome P450 2C19 (Homo sapiens), sequence (P33261 whole entry, looked up): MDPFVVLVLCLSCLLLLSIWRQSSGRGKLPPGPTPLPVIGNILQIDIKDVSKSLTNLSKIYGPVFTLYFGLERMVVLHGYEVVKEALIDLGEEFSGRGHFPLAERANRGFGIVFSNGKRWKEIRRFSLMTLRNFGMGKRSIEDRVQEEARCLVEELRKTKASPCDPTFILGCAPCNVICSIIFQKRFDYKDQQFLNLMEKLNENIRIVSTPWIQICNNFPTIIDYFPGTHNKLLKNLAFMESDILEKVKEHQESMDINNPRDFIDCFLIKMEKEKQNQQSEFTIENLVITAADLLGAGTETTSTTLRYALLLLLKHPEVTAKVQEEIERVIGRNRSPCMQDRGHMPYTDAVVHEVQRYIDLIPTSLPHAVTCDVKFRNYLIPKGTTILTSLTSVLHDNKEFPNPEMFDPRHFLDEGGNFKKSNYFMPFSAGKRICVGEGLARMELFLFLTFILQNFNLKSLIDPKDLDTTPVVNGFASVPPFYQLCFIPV
Cytochrome P450 2C9 (Homo sapiens), sequence (P11712 whole entry, looked up): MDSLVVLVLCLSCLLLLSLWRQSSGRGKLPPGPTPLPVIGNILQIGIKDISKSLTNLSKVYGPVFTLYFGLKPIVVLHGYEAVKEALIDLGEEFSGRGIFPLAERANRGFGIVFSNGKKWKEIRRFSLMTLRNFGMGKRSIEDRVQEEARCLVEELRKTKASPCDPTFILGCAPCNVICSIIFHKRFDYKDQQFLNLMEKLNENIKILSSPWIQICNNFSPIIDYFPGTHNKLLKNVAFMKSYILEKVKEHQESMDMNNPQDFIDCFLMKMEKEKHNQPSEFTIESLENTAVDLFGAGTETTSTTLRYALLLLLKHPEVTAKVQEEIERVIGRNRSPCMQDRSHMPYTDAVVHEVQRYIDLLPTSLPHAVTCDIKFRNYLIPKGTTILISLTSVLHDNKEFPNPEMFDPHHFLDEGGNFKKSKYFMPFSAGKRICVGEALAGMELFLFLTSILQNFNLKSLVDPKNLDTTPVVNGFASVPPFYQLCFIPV
Cytochrome P450 2D6 (Homo sapiens), sequence (P10635 whole entry, looked up): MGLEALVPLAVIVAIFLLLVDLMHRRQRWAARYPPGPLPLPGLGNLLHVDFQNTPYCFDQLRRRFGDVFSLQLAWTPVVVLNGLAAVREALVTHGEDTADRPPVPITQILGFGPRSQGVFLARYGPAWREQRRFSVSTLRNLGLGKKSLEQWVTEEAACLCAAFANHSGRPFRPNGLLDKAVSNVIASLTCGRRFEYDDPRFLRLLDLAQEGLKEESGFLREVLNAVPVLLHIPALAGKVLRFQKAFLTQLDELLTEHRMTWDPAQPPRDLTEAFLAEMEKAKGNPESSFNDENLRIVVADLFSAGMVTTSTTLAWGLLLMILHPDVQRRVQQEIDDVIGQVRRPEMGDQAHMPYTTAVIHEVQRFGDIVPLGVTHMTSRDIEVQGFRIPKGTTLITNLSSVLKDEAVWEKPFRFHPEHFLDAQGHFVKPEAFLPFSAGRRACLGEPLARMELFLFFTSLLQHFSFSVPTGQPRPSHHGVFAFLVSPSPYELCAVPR
Nuclear receptor subfamily 1 group I member 2 (Rattus norvegicus), sequence (Q9R1A7 whole entry, looked up): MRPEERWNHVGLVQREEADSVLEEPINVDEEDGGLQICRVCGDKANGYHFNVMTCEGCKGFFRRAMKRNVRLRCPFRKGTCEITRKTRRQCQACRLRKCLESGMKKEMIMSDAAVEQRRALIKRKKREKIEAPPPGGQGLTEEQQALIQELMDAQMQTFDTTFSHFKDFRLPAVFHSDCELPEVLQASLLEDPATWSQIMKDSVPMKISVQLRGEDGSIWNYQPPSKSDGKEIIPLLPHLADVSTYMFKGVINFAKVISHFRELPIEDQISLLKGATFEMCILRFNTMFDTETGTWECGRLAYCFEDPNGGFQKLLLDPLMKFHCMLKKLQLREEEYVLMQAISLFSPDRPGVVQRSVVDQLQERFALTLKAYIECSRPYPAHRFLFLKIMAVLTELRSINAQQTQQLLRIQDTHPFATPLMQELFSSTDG

For `CN(C)[C@@H]1C(=O)C(C(N)=O)=C(O)[C@@]2(O)C(=O)C3=C(O)c4c(O)ccc(Cl)c4[C@@H](O)[C@H]3C[C@@H]12`, the Potency entry in [1], in [2], in assay [3], in assay [4], in [5] and in assay [6] was “inactive” throughout. Besides, the Potency entry in assay [7] was “inactive”.

Regarding `Cc1cc(CCN2CCN(c3nsc4ccccc34)CC2)cc2c1NC(=O)CC2(C)C`, the Potency was 24.3 µM (active) in assay [1]; 61.1 µM (active) in assay [3]; 19.3 µM (active) in assay [4]; 17.8 µM (active) in assay [7]; 71 µM (active) in assay [8]; 39.9 µM (active) in assay [9]. The Potency entry in assay [2] was “inactive”.

As for `COC(=O)C1=C(C)NC(C)=C(C(=O)OCC(C)C)C1c1ccccc1[N+](=O)[O-]` (configuration not stated), the Potency in [1] is 61.1 µM (active) and 29.8 µM (active); in assay [3], 54.5 µM (active). In addition, the Potency result in assay [2] was “inactive”.

As for `Cc1onc(-c2ccccc2Cl)c1C(=O)N[C@@H]1C(=O)N2[C@@H]1SC(C)(C)[C@@H]2C(=O)O`, the Potency result in [1], in assay [2] and in assay [3] was “inactive” in each case.

`O=C(O)c1c(Cl)cccc1Cl`: the Potency entry in assay [1], in assay [2], in assay [3], in [4] and in assay [7] was “inactive” each time. Also, in [8], the Potency is 34.9 µM (active).

`CCCCCCCCOC(=O)c1ccc(O)cc1`: the Potency in assay [1] was 24.3 µM (active); in assay [4], 30.5 µM (active) and inactive; in assay [7], 56.2 µM (active) and 39.9 µM (active); in assay [8] it was 22.4 µM (active) and 10 µM (active); in assay [9] it was 31.6 µM (active) and 35.6 µM (active). The Potency result in [2] and in assay [3] was “inactive” in each case.

On to `Clc1ccc2n[nH]nc2c1`, for which the Potency result in assay [1], in [2], in assay [3], in assay [4], in assay [7] and in assay [8] was “inactive” each time. Moreover, the Potency result in assay [9] is “inactive”.

Regarding `Cc1cc(O)c2ccccc2c1O`, the Potency in assay [1] is 10.6 µM (active); in assay [3] it was 33.5 µM (active); in assay [5] it was 1.58 µM (active); in assay [7], 17.4 µM (active); in assay [9], 12.3 µM (active). Further, the Potency entry in [2], in assay [4] and in assay [6] was “inactive” in each case.

`O=C(c1ccc(F)cc1)C1CCN(CCn2c(=O)[nH]c3ccccc3c2=O)CC1`: the Potency result in [1], in assay [2], in assay [3] and in assay [4] was “inactive” each time.

Regarding `CC(NN)c1ccccc1` (configuration not stated), the activity change, negative = cytotoxicity in [1] is 6.27% [at 19 µM] (inactive); in assay [3], 2.61% [at 19 µM] (inactive). In assay [2], the caspase-3/7 activation was 2.13% [at 19 µM] (inactive). Moreover, the activation in assay [4] was 7.91% [at 19 µM] (inactive). The Potency in assay [7] was 15.1 µM (active).

Take `O=C(OC[C@H]1O[C@@H](OC(=O)c2cc(O)c(O)c(OC(=O)c3cc(O)c(O)c(O)c3)c2)[C@H](OC(=O)c2cc(O)c(O)c(OC(=O)c3cc(O)c(O)c(O)c3)c2)[C@@H](OC(=O)c2cc(O)c(O)c(OC(=O)c3cc(O)c(O)c(O)c3)c2)[C@@H]1OC(=O)c1cc(O)c(O)c(OC(=O)c2cc(O)c(O)c(O)c2)c1)c1cc(O)c(O)c(OC(=O)c2cc(O)c(O)c(O)c2)c1`: the Potency in assay [1] is 16.5 µM (active); in assay [3] it was 18.5 µM (active); in assay [6] it was 10 µM (active); in assay [9] it was 21.5 µM (active). Also, in assay [2], the caspase-3/7 activation is 0.641% [at 19 µM] (inactive). Moreover, the activation in assay [4] is -5.98% [at 19 µM] (inactive). In assay [10], the max activation was -10.1% (inactive). Also, the Potency result in assay [5] and in [8] was “inactive” throughout. Moreover, the activity change, negative = inhibition in assay [7] was -17.1% [at 23.6 µM] (inactive).

Take `NC(=O)CC[C@@H]1NC(=O)[C@H](Cc2ccccc2)NC(=O)[C@H](Cc2ccc(O)cc2)NC(=O)CCSSC[C@@H](C(=O)N2CCC[C@H]2C(=O)N[C@@H](CCCN=C(N)N)C(=O)NCC(N)=O)NC(=O)[C@H](CC(N)=O)NC1=O`: the Potency entry in assay [1], in [2], in assay [3], in [4], in assay [5] and in assay [6] was “inactive” each time. Besides, the Potency result in assay [8] and in assay [9] was “inactive” each time.

As for `C=CC(=O)OCCn1c(=O)n(CCOC(=O)C=C)c(=O)n(CCOC(=O)C=C)c1=O`, the Potency was 4.33 µM (active) in assay [1]; 2.43 µM (active) in assay [2]; 27.3 µM (active) in [3]; 8.63 µM (active) in [4]; 2.83 µM (active) in assay [8]; 35.6 µM (active) in assay [9]. Also, in [7], the Potency result was “inactive”.

Take `CC(=O)SC[C@@H](Cc1ccccc1)C(=O)NCC(=O)OCc1ccccc1`: the Potency entry in assay [1], in assay [2], in assay [3], in [4] and in assay [6] was “inactive” in each case. For the same compound, the values for the Potency in assay [7] and in [9] were 1.1 µM (active) and 3.47 µM (active), respectively.

With `CC(C)(C)C(=O)OCOC(=O)C1N2C(=O)CC2S(=O)(=O)C1(C)C` (configuration not stated), the Potency entry in assay [1], in assay [2], in assay [3], in [4], in assay [7] and in assay [8] was “inactive” in each case.

For `Oc1cc2ccccc2c2ccccc12`, the Potency in [1] is 15.4 µM (active); in [3] it was 13.7 µM (active); in [7] it was 2.24 µM (active); in [9], 5.03 µM (active). For the same compound, the Potency result in assay [2] and in assay [4] was “inactive” in each case.

With `C=C(C)C(=O)OCC[N+](C)(C)C`, in [1], the Potency is 68.3 µM (active). Besides, the Potency entry in assay [2], in [3], in [4], in assay [7], in assay [8] and in [9] was “inactive” in each case.

`CC[C@H]1O[C@]2(CC[C@@H]1C)C[C@@H]1C[C@@H](C/C=C(\C)C[C@@H](C)/C=C/C=C3\CO[C@@H]4[C@H](O)C(C)=C[C@@H](C(=O)O1)[C@]34O)O2`: the Potency in [1] is 17.1 µM (active); in assay [2], 13.6 µM (active); in assay [3] it was 42.9 µM (active); in assay [4], 6.06 µM (active); in [8] it was 19.8 µM (active); in assay [9], 12.5 µM (active).

With `CCCCN1C(=O)[C@@H]([C@H](O)C2CCCCC2)NC(=O)C12CCN(Cc1ccc(Oc3ccc(C(=O)O)cc3)cc1)CC2`, the values for the Potency in assay [1] and in assay [3] were 61.1 µM (active) and 30.6 µM (active), respectively. Also, the Potency entry in assay [2], in assay [4], in assay [7] and in [9] was “inactive” in each case.

Consider `COc1cc(-c2ccc(N=C=O)c(OC)c2)ccc1N=C=O`, for which the Potency entry in assay [1], in [2], in assay [3], in assay [4], in assay [7] and in assay [9] was “inactive” in each case.

As to `[Cl][Bi]([Cl])([c]1ccccc1)([c]1ccccc1)[c]1ccccc1`, the Potency is 3.05 µM (active) in assay [1]; 68.2 µM (active) in assay [3]; 0.483 µM (active) in assay [4]; 6.29 µM (active) in assay [7]; 1.12 µM (active) in assay [9]. Also, the Potency result in assay [2] was “inactive”.
